In PubChem BioAssay (Tox21):
A number with no mark means an inactive call. Results filed as inconclusive are left out. Where a call stands in place of a potency, no number is given. The source made the active and inactive calls. Unless noted, calls come from the whole dose curve; as a rule, active = well fitted curve in the direction sought with a large enough effect in the repeat runs; inconclusive = weak or mixed curves; inactive = no such curve, though single readings can be large; an effect the other way counts as inactive or inconclusive.

Experiments:
[1] = target: Progesterone receptor (Homo sapiens) (UniProt P06401); test: qHTS assay to identify small molecule agonists of the progesterone receptor (PR) signaling pathway (AID 1346784; calls by dose curve; note: nearly all actives have a fitted effect of over 30% in size)
Sequence of Progesterone receptor (Homo sapiens) (P06401 whole entry, looked up): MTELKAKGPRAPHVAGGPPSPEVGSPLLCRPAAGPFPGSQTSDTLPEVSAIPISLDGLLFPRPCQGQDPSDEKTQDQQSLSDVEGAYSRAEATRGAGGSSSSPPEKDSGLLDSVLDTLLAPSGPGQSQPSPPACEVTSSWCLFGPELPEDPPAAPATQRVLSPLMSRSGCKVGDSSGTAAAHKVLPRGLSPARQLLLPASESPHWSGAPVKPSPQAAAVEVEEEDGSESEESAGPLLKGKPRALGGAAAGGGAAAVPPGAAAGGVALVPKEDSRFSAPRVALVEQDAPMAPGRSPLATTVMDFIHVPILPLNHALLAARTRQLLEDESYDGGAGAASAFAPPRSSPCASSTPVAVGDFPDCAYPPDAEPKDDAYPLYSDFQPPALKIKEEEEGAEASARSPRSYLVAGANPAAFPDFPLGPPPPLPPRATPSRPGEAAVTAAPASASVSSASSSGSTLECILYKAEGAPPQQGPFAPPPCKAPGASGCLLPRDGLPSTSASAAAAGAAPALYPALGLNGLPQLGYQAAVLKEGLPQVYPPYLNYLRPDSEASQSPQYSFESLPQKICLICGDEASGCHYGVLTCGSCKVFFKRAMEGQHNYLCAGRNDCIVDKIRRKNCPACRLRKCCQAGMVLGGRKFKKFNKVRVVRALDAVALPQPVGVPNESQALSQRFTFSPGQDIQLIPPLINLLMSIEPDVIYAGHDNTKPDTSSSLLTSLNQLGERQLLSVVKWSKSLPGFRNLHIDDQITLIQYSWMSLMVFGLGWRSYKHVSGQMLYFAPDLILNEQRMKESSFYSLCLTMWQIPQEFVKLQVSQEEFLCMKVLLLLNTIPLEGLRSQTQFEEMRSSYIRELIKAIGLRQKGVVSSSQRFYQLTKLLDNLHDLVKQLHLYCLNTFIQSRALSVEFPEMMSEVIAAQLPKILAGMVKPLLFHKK
Outline: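 HEK 293T PR-UAS-bla reporter cells, 2% charcoal-stripped FBS; 6 hr settle at 37C/5% CO2, compound (DMSO) 16 hr, LiveBLAzer B/G FRET substrate 2 hr RT, fluorescence intensity read.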

[2] = qHTS assay to identify small molecule antagonists of the progesterone receptor (PR) signaling pathway - cell viability counter screen (AID 1346798); note: nearly all actives have a fitted effect of over 50% in size; note: potency is the fitted concentration of half-maximal effect
Outline: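 Luminescence readout (CellTiter-Glo, 30 min, RT) of viability in PR-UAS-bla HEK293T cells exposed to compound and R5020 agonist for 16 hr at 37C, 5% CO2; run in the same wells as the beta-lactamase reporter read.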

[3] = qHTS assay to identify small molecule agonists of the progesterone receptor (PR) signaling pathway - cell viability counter screen (AID 1346799; calls by dose curve; note: nearly all actives have a fitted effect of over 45% in size)
Outline: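 HEK293T PR-UAS-bla, 3,000 cells/well, 2% charcoal-stripped FBS; 6 h settle, compound 16 h at 37C/5% CO2; LiveBLAzer 2 h RT, then CellTiter-Glo 30 min RT, luminescence read.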

[4] = qHTS assay to identify small molecule antagonists of the TGF-beta/Smad signaling pathway - cell viability counter screen (AID 1346824); note: nearly all actives have a fitted effect of over 50% in size
Outline: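 Cytotoxicity counter-screen run in the same wells as the beta-lactamase Smad reporter read: CellTiter-Glo luminescence after 30 min at room temperature. HEK 293T SBE-bla cells had 5 hr compound exposure at 37 C with TGF-beta1 (0.25 ng/mL stock).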

[5] = qHTS assay to identify small molecule agonists of the TGF-beta/Smad signaling pathway - cell viability counter screen (AID 1346829); note: top concentration of the series differs between compounds; nearly all actives have a fitted effect of over 45% in size
Outline: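 In parallel with the Smad reporter read, viability of HEK 293T cells stably carrying SBE-bla is quantified by ATP luminescence following 5 hr compound treatment.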

[6] = qHTS assay to identify small molecule agonists of the TGF-beta/Smad signaling pathway (AID 1346859; active = well fitted activation curve with a large enough effect in the signal ratio in the repeat runs, not every such curve was filed as active; the % refers to the signal ratio; note: series mostly up to about 77 µM)
Outline: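 Read-out: fluorescence at 460 and 530 nm (405 nm excitation) after a 2 hr room-temperature incubation with beta-lactamase FRET substrate. SBE-bla HEK 293T cells had been treated with test compounds for 5 hr at 37 C.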

[7] = target: Thyrotropin-releasing hormone receptor (Homo sapiens) (UniProt P34981); test: qHTS assay to identify small molecule antagonists of the thyrotropin-releasing hormone receptor (TRHR) signaling pathway (AID 1346877; active = well fitted inhibition curve with a large enough effect in the repeat runs, not every such curve was filed as active; note: series mostly up to about 51 µM)
Sequence of Thyrotropin-releasing hormone receptor (Homo sapiens) (P34981 whole entry, looked up): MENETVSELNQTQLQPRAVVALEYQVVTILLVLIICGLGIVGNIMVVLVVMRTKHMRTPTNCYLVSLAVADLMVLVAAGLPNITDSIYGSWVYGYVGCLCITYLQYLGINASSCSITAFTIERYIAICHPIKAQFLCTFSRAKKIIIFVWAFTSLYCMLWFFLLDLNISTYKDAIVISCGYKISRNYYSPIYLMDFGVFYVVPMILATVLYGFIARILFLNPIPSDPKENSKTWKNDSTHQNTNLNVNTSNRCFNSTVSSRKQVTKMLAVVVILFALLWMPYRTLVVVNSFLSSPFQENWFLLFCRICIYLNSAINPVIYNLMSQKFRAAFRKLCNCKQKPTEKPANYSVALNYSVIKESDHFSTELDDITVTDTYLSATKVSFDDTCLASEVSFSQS
Outline: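 TRHR-expressing HEK293 cells loaded with calcium dye for 2 h at 37 C; compounds pre-incubated 5 min at room temperature before TRH challenge at 1 nM final. Intracellular calcium fluorescence read kinetically for 3 min; 15 concentrations in triplicate.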

[8] = target: Thyrotropin-releasing hormone receptor (Homo sapiens) (UniProt P34981); test: qHTS assay to identify small molecule agonists of the thyrotropin-releasing hormone receptor (TRHR) signaling pathway (AID 1346891; calls by dose curve; note: series mostly up to about 58 µM)
Outline: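 HEK293/TRHR cells, 1500 per well, 18 h 37 °C; Ca dye 2 h 37 °C; pin-tool compound addition (agonist mode); kinetic fluorescence 3 min, 1 s reads; 15 concentrations, triplicate.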

[9] = Human pregnane X receptor (PXR) small molecule agonists, qHTS cell viability counter screen (AID 1346977); note: nearly all actives have a fitted effect of over 50% in size
Outline: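 Fluorescence read-out (CellTiter-Fluor) of viability in PXR-Luc HepG2 cells, multiplexed with the luciferase agonist read. Compounds in DMSO added after 5hr plating; 24hr total exposure at 37C, 5% CO2.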

[10] = Caspase-3/7 induction in HepG2 cells by small molecules, qHTS assay (AID 1346978); note: nearly all actives have a fitted effect of over 15% in size
Outline: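 Caspase-3/7 induction was measured by Caspase-Glo 3/7 luminescence (30 min, room temperature) after a 17 hr compound exposure of wild-type HepG2 cells seeded at 2,000 per well and pre-incubated 5 hr.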

[11] = Caspase-3/7 induction in CHO-K1 cells by small molecules, qHTS cell viability counter screen (AID 1346979); note: nearly all actives have a fitted effect of over 35% in size
Outline: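 CHO-K1 wt, 1,500 cells/well; 5hr pre-incubation 37C/5% CO2; compound pin transfer (DMSO); 16hr exposure; CellTiter-Fluor added, 1hr, fluorescence read.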

[12] = Caspase-3/7 induction in CHO-K1 cells by small molecules, qHTS assay (AID 1346980); note: nearly all actives have a fitted effect of over 15% in size
Outline: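 Luminescent Caspase-Glo 3/7 read (30min, room temperature) quantified apoptosis induction. Cells were wild-type CHO-K1, treated with compound for 17hr at 37 C and 5% CO2.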

[13] = Caspase-3/7 induction in HepG2 cells by small molecules, qHTS cell viability counter screen (AID 1346981); note: series mostly up to about 92 µM; nearly all actives have a fitted effect of over 30% in size
Outline: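 Wild-type HepG2 cells, 2,000/well, settled 5 hr at 37 C, 5% CO2 before compound addition. Viability read by CellTiter-Fluor fluorescence, reagent added after 16 hr compound exposure, then 1 hr at 37C, in the same wells as the caspase read.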

[14] = target: Nuclear receptor subfamily 1 group I member 2 (Homo sapiens) (UniProt O75469); test: Human pregnane X receptor (PXR) small molecule agonists, qHTS assay (AID 1346982); note: nearly all actives have a fitted effect of over 35% in size
Sequence of Nuclear receptor subfamily 1 group I member 2 (Homo sapiens) (O75469 whole entry, looked up): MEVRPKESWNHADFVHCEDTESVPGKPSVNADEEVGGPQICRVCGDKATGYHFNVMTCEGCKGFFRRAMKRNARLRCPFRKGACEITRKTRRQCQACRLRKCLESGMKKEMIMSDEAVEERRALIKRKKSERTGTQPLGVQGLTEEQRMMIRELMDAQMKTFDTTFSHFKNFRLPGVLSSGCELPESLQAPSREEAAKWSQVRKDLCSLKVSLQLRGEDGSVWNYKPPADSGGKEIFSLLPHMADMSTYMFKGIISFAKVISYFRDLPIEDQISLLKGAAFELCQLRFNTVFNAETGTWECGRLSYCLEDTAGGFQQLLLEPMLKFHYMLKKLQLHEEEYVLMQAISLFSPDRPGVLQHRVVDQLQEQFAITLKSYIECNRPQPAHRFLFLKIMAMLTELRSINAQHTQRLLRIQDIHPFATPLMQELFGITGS
Outline: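 PXR-Luc HepG2 reporter cells (CYP3A4-driven luciferase) in 5% charcoal-stripped FBS medium, plated 5 h before compound addition, then treated 24 h at 37C. Luciferase read by ONE-Glo luminescence after 30 min at room temperature.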

[15] = target: Nuclear receptor subfamily 1 group I member 2 (Rattus norvegicus) (UniProt Q9R1A7); test: Rat pregnane X receptor (rPXR) activation by small molecules, qHTS assay (AID 1346983); settings: rPXR luciferase reporter cells, One-Glo luminescence, 24 h; max activation: hits give high values; note: nearly all actives have a fitted effect of over 20% in size
Sequence of Nuclear receptor subfamily 1 group I member 2 (Rattus norvegicus) (Q9R1A7 whole entry, looked up): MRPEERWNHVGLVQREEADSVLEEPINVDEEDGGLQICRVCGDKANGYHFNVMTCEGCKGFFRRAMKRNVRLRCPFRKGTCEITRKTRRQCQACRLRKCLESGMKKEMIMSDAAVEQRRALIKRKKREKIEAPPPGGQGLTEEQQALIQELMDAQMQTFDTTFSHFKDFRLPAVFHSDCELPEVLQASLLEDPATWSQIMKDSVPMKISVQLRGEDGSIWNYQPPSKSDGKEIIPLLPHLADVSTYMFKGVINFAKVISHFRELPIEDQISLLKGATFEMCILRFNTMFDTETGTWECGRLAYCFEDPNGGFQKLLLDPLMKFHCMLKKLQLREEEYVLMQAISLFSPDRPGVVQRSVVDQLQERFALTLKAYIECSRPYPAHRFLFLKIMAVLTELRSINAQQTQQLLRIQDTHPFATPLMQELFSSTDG
Outline: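 Luminescent readout (One-Glo luciferase, 30 min room temperature) followed 24 hr compound treatment at 37 C of rPXR cells plated 2,000 per well and preincubated 5hr; qHTS format with compounds delivered in DMSO.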

[16] = target: Nuclear receptor subfamily 1 group I member 2 (Homo sapiens) (UniProt O75469); test: CYP3A4 induction through human pregnane X receptor (PXR) by small molecules, qHTS assay (AID 1346984); note: nearly all actives have a fitted effect of over 40% in size; note: potency is the fitted concentration of half-maximal effect
Outline: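 DPX-2 HepG2 cells carrying a PXR response element and CYP3A4-promoter luciferase construct, treated with compounds 24 hr at 37C. Then P450-Glo CYP3A4 Luciferin-IPA substrate (3uM final) for 3 hr at 37C, One-Glo added, luminescence read.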

[17] = target: Progesterone receptor (Homo sapiens) (UniProt P06401); test: qHTS assay to identify small molecule antagonists of the progesterone receptor (PR) signaling pathway (AID 1346795; active = well fitted inhibition curve with a large enough effect in the signal ratio in the repeat runs, not every such curve was filed as active; the % refers to the signal ratio)
Outline: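 Beta-lactamase reporter, HEK293T PR-UAS-bla line; 2% charcoal-stripped FBS; 6 hr pre-incubation, 37C/5% CO2. Compound + R5020 1 nM final, 16 hr. LiveBLAzer B/G FRET substrate, 2 hr RT; fluorescence intensity read.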

[18] = target: Nuclear receptor subfamily 1 group I member 2 (Homo sapiens) (UniProt O75469); test: Human pregnane X receptor (PXR) activation by small molecules, qHTS assay (AID 1346985); note: nearly all actives have a fitted effect of over 40% in size
Outline: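 DPX-2 cells (HepG2 co-transfected with a PXR response element and a CYP3A4-promoter luciferase construct) were seeded at 2,000 per well, rested 5 hr at 37C, then exposed to DMSO-dissolved compounds for 24 hr. Activation was read as luciferase luminescence.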

[19] = target: Cytochrome P450 2D6 (Homo sapiens) (UniProt P10635); test: Cytochrome P450 Family 2 Subfamily D Member 6 (CYP2D6) small molecule antagonists: luciferase reporter qHTS assay (AID 1671196); note: nearly all actives have a fitted effect of over 50% in size; note: potency is the fitted concentration of half-maximal effect
Sequence of Cytochrome P450 2D6 (Homo sapiens) (P10635 whole entry, looked up): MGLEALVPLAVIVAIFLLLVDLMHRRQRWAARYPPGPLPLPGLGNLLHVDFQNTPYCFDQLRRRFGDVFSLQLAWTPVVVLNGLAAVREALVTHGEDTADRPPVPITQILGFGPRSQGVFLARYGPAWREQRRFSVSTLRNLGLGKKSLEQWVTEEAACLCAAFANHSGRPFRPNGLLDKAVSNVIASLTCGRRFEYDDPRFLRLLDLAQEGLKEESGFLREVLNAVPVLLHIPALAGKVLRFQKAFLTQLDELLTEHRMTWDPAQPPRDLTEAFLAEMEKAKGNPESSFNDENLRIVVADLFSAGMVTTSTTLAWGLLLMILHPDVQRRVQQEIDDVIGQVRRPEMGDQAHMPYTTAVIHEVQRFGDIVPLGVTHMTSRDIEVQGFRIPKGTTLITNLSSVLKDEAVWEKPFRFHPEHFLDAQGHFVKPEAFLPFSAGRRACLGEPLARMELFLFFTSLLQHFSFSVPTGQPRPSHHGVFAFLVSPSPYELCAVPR
Outline: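 Cell-free P450-Glo system: CYP2D6 with proluciferin substrate was pre-incubated with compound for 10 min, then reacted with NADPH regeneration for 1 h at room temperature. Luciferin product was detected after 20 min, and data were reported as relative luminescence units.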

Structure (SMILES) | Potency [1] | Potency [2] | Potency [3] | outcome [4] | outcome [5] | outcome [6] | outcome [7] | Potency [8] | Potency [9] | Potency [10] | Potency [11] | outcome [12] | Potency [13] | Potency [14] | max activation [15] | Potency [16] | Potency [17] | Potency [18] | Potency [19]
Oc1ccccc1C=NCc1ccccc1 | inactive | inactive | inactive | inactive | inactive | inactive | inactive | inactive | inactive | inactive | inactive | inactive | inactive | inactive | -0.218% | 14.1 µM (active) |  |  | 
Cc1ccccc1C(=O)Nc1ccc(C(=O)N2CCCC(O)c3cc(Cl)ccc32)c(C)c1 (stereo not given) | inactive | inactive |  | inactive | inactive | inactive | inactive | inactive | inactive | inactive |  | inactive | inactive | inactive |  |  |  |  | 
O=Cc1ccc(O)c(O)c1O | inactive | inactive | inactive | inactive | inactive | inactive | inactive | inactive |  | inactive |  | inactive |  | inactive |  |  |  |  | 
COc1cc(N)c(Cl)cc1C(=O)NC1CCN(Cc2ccccc2)CC1 | inactive | inactive |  | inactive | inactive | inactive | inactive | inactive |  | inactive | inactive | inactive | inactive | inactive | -4.93% | inactive | inactive | inactive | 0.0309 µM (active)
CC(C)(C)c1ccc(OC(=O)c2ccccc2O)cc1 | inactive | inactive | inactive | inactive | inactive | inactive |  |  | inactive | inactive | inactive | inactive | inactive |  |  |  | inactive |  | inactive
CCOC(=O)C(Br)c1ccccc1 (stereo not given) | inactive | inactive | inactive | inactive | inactive | inactive |  |  | inactive | inactive | inactive | inactive | inactive | inactive |  |  |  |  | inactive
CC(Oc1c(Cl)cccc1Cl)C1=NCCN1 (stereo not given) | inactive | 29.8 µM (active) |  | inactive | inactive | inactive | inactive | inactive | inactive | inactive | inactive | inactive | inactive |  |  |  |  |  | 4.9 µM (active)
